Compound activity (PubChem BioAssay)
MEX-5 binding: MEX-5 zinc finger RNA-binding disruptors – biochemical, C. elegans, fluorescence polarization, MLPCN library, primary screen. MEX-5/FITC-TCR2 RNA binding; hits give low values. activity score (negative = inhibition of binding), % at 10 µM. AID 1832, 2009. 300,000 compounds, 0.38% hits;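 active = inhibition past about -25% in most replicates, and total fluorescence under double the plate's negative control median, limit read from the data; inconclusive = replicates evenly split on the limit, or fluorescence at least double controls; inactive = too little inhibition in most replicates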;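 also: 0% = DMSO and -100% = 5 µM competing unlabeled TCR2 RNA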
EBV gp42 block: Epstein-Barr virus gp42 inhibitors, primary screen, biochemical, uHTS, fluorescence polarization | Glycoprotein 42 (Epstein-Barr virus (strain AG876)), Q1HVG2 | Fluorescence polarization binding assay, mP read-out | inhibition, % (tested at 21.74 µM) | 220,000 compounds, 0.42% hits | AID 1085, 2008; in the data active = inhibition above about 50%
Target sequence (Q1HVG2 whole entry, looked up): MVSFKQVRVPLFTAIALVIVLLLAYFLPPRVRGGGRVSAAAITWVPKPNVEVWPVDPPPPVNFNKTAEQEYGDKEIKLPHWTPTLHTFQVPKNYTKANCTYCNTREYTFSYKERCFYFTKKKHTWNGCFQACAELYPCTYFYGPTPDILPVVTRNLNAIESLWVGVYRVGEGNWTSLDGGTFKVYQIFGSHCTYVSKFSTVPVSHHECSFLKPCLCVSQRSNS
BCLXL inh: inhibitors of human Bcl-xL, primary screen, biochemical, fluorescence polarization, HTS; Bcl-2-like protein 1 (Homo sapiens), Q07817; GST-Bcl-xL / FITC-Bim BH3 peptide fluorescence polarization; inhibition, % at 10.9 µM; 320,000 compounds, 0.7% hits; AID 2129, 2009;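 active = inhibition above the mean of all tested compounds plus 3 SD, cutoff set per campaign, cut at about 30% in these data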;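 also: 0% = DMSO wells and 100% = unlabeled Bim-BH3 peptide competitor; inhibitors lower millipolarization by displacing the labeled peptide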
MCL1-BIM inh: inhibitors of MCL1 binding to BIM-BH3, primary screen, biochemical, fluorescence polarization; Induced myeloid leukemia cell differentiation protein Mcl-1 (Homo sapiens), Q07820; GST-MCL1 / FITC-Bim-BH3 fluorescence polarization; inhibition, % at 10.9 µM; 320,000 compounds, 0.68% hits;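 active = inhibition above the mean inhibition of all tested compounds plus 3 SD, set per campaign, cut at about 40% in these data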;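 also: 0% = DMSO wells and 100% = unlabeled Bim-BH3 peptide control; higher means more loss of mP so more displacement of Bim peptide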
Target sequence (Q07820 whole entry, looked up): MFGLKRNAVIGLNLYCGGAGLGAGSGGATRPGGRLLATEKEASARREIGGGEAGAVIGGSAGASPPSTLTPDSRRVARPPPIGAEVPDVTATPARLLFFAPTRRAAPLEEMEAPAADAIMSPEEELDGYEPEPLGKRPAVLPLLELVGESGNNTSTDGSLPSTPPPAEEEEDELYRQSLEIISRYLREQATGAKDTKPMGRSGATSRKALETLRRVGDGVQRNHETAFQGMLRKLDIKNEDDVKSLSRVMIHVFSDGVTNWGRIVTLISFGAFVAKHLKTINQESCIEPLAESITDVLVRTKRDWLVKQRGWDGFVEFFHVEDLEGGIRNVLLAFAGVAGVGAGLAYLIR
GLD-1 RNA inh: GLD-1/TGE RNA complex disruptors, primary screen, biochemical, fluorescence polarization; 320,000 compounds, 0.44% hits; inhibition, % at 5.96 µM; Female germline-specific tumor suppressor gld-1 (Caenorhabditis elegans), Q17339; purified GLD-1 + fluorescein TGE RNA;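 active = percent inhibition above a per-plate cutoff, the plate mean of test compounds plus 3 SD, cut at about 30% in these data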;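 also: 0% = DMSO wells with GLD-1 and probe and 100% = wells lacking GLD-1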
Numbers without * were called inactive; ? = inconclusive; · = not tested or not shown. This is a sample that favours compounds with a hit; in the whole collection about 1.3% have one here.

SMILES	MEX-5 binding	EBV gp42 block	BCLXL inh	MCL1-BIM inh	GLD-1 RNA inh
CC1CCCC(C)N1C(=O)COC(=O)c1ccc2c(c1)OCO2 (stereo unspecified)	-1.0	-22.4	0.0	-0.3	8.8
COC(=O)C1=C(O)/C(=C\c2cc(C)n(-c3ccccc3C)c2C)N=C1C	0.8	16.8	42.0*	43.6*	27.1
CC(C)(C)c1ccc(/C=C2\Oc3cc(O)ccc3C2=O)cc1	-27.5*	·	5.7	-4.2	16.9
COc1cccc(-n2c([S-])c(C(=O)Nc3ccc(S(=O)(=O)N4CCOCC4)cc3)[n+]3cc(C(N)=O)ccc23)c1	-1.9	-2.9	35.7*	35.2	22.6
Cc1ccc(-n2cccn2)c([C@@H]2C[C@H]3CN(C)C(=O)[C@]34CCCN24)c1	2.8	-4.2	-1.8	-3.4	-1.0
O=C1c2ccccc2C(=O)c2c(NCc3cccnc3)cccc21	1.0	-1.5	14.3	13.4	5.3
O=C1c2c(O)cccc2Cc2cccc(O)c21	·	·	30.8*	35.8	20.9
CCCN1C(=O)c2cccc3c(N4CCCCC4)ccc(c23)C1=O	-134.7*	80.0*	43.0*	35.3	34.9*
Cc1cc(C)c([C@@H]2C[C@H]3CN(C4CCCC4)C(=O)[C@]34CCCN24)c(-n2cccn2)c1	-20.6	-1.1	33.8*	28.7	24.7
CCOc1ccc(-c2c(C#N)c(N)nc3sc(C(=O)c4ccccc4)c(N)c23)cc1	?	70.2*	3.5	1.8	4.2
COc1cc(/C=C2/C(=O)c3cccc([N+](=O)[O-])c3C2=O)c(Br)cc1O	·	54.3*	25.5	32.5	3.6
C[C@@H]1O[C@@H](O[C@H]2[C@H](O)[C@@H](O)[C@H](Oc3c(-c4ccc(O)cc4)oc4cc(O)cc(O)c4c3=O)O[C@@H]2CO)[C@H](O)[C@H](O)[C@H]1O	·	·	·	·	2.4
COc1ccccc1C(=O)C1CCCN(C(=O)c2cccnc2SC)C1 (stereo unspecified)	-40.6*	-11.9	-1.2	-0.8	3.5
CCOC(=O)c1c(C)oc2cc(Cl)c(O)c(CN(C)C)c12	-0.1	5.0	0.6	3.8	0.5
O=C(Nc1ccc(S(=O)(=O)Nc2ccccc2)cc1)c1ccc(CN2CCOCC2)cc1	-0.1	-1.2	1.4	6.2	-3.0
Cc1ccc(S(=O)(=O)N2CC=C(c3c(C)n(C)c4ccccc34)CC2)cc1	0.4	-14.8	16.9	28.3	14.5
Cc1ccc(Nc2c([N+](=O)[O-])ccc3nonc23)c(C)c1	0.1	·	46.4*	6.5	-1.4
CCOc1ccc(-c2csc(NC(=O)CSCC(=O)O)n2)c2ccccc12	-0.4	4.0	4.9	20.1	5.3
CCCn1nc(C(=O)Nc2ccc(S(=O)(=O)Nc3nccs3)cc2)c2ccccc2c1=O	-40.8*	-5.2	-8.6	-14.1	-17.9
CCOCCCn1c(=S)[nH]c2cc(C(=O)NCCc3ccccc3)ccc2c1=O	1.1	·	-3.8	-0.3	-0.2
O=C(COC(=O)/C=C/c1ccc(OC(F)F)cc1)Nc1ccc2[nH]c(=O)[nH]c2c1	·	·	·	·	-2.2
CCN(CCCCN1C(=O)c2ccccc2C1=O)c1ccc2c(c1)C(=O)N(C)C2=O	-15.1	23.3	38.3*	48.7*	6.3
CN(C)CCNc1oc(COc2ccc(Cl)cc2Cl)nc1C#N	-2.1	11.5	34.2*	42.2*	26.3
O=C(Nc1ccc(Cl)c(Cl)c1)c1ccccc1	·	·	-3.2	0.3	5.2
COc1cccc(/C=N/N2CCN(c3ccccc3OC)CC2)c1	-0.8	10.4	1.3	0.6	5.5
SMILES	MEX-5 binding	EBV gp42 block	BCLXL inh	MCL1-BIM inh	GLD-1 RNA inh
COc1cccc(-n2ccnc2SCC(=O)Nc2nccs2)c1	-0.6	-18.3	4.2	-5.3	104.2*
Cc1c(NS(=O)(=O)c2cc(C(=O)NCC3CCCO3)cc(Cl)c2Cl)c(=O)n(-c2ccccc2)n1C (stereo unspecified)	-1.1	·	8.0	8.2	4.8
Cc1nn(C)c(C)c1CN(C)C(=O)C1c2ccccc2Oc2ccccc21	-46.5*	81.4*	30.9*	36.9	30.3
COc1ccc(N(CC(=O)NC2CCCC2)C(=O)Cn2nnc(-c3ccc(F)cc3)n2)cc1	2.4	·	-1.8	-4.7	-1.0
Cc1ccc(-n2c(N)c(C(=O)Nc3c(C)n(C)n(-c4ccccc4)c3=O)c3nc4ccccc4nc32)cc1C	-0.4	32.6	57.1*	61.2*	20.4
CCOC(=O)C(=O)Cc1nc2ccccc2s1	5.6	-9.6	-8.1	-5.7	46.2*
CC12C(=O)N(Cc3ccco3)C(=O)C1C1c3ccccc3C2c2ccccc21 (stereo unspecified)	-0.1	-21.8	9.4	4.5	0.2
CC(C)Sc1nc2ccccc2c(=O)[nH]1	-0.5	-1.8	-0.2	-1.3	-0.8
CN(C)c1ccc(/C=C/C(=O)c2cc(Cl)ccc2O)cc1	1.8	65.4*	24.8	10.8	5.1
Cc1ncc(CO)c(/C=N/NC(=O)c2cc(Br)ccc2O)c1O	-82.0*	-16.0	4.6	19.7	0.1
Cc1cccn2c(=O)c3cc(C(=O)NCC4CCCO4)c(=N)n(Cc4cccnc4)c3nc12 (stereo unspecified)	·	6.4	24.3	13.9	-0.1
CC(C)COc1cccc(C(=O)Nc2ccc(S(=O)(=O)N3CCOCC3)cc2)c1	-1.7	-7.3	-0.4	3.8	8.3
O=C(Nc1ccc2nc3ccccc3nc2c1)c1ccccc1	-7.9	73.1*	31.4*	19.3	20.5
CC1(C)c2ccccc2N(CC(N)=O)C12C=Cc1ccccc1O2 (stereo unspecified)	-1.2	-2.3	-0.5	-1.5	-6.1
CC1CCC2(CC1)NC(=O)N(CC(=O)Nc1ccc(F)cc1)C2=O (stereo unspecified)	·	·	-4.0	-16.8	-0.2
Nc1ccc(O)c(C(=O)O)c1	-15.3	·	35.2*	75.9*	17.9
CCCCNc1ccc2c3c(cccc13)C(=O)N(CCCC)C2=O	?	180.7*	·	·	·
O=C1/C(=C/c2ccc(Br)cc2)Oc2cc(O)ccc21	-39.8*	·	20.5	24.3	75.8*
COc1ccc(C(=O)NCc2nnc(SCC(=O)N3CCCc4ccccc43)o2)cc1OC	0.3	1.6	7.6	8.0	7.0
O=C(CCc1nc2ccccc2c(=O)[nH]1)N1CCCc2ccccc21	-10.2	·	51.1*	43.3*	27.6
N=c1c(C(=O)NC2CCCCC2)cc2c(=O)n3ccccc3nc2n1Cc1cccnc1	-34.9*	·	7.6	7.3	1.5
COc1ccc(N/C(C)=C2/C(=O)C(=O)N(CCO)C2c2ccc(Br)cc2)cc1 (stereo unspecified)	0.4	6.6	7.1	3.3	0.9
O=C(OCc1ccccc1)/C(=C/c1ccccc1Cl)NC(=O)c1ccco1	2.4	·	-0.4	-7.8	5.4
